Holding throughout (assay): DAPPL (digital affinity profiling via proximity ligation, sequencing); 10 mM Tris-HCl pH 7.5, 50 mM NaCl, 1 mM DTT, 4% glycerol, room temperature, 30 min; GST-TFs on glutathione beads, 16-mer random dsDNA library, 0.1% formaldehyde crosslink after washing; high values mean tight binding
What all share (settings): protein: recombinant; tags: N-terminal GST; dsDNA, one strand shown

The target in one test is T1, FLI1 (Homo sapiens, UniProt Q01543 1-452).
T1 sequence: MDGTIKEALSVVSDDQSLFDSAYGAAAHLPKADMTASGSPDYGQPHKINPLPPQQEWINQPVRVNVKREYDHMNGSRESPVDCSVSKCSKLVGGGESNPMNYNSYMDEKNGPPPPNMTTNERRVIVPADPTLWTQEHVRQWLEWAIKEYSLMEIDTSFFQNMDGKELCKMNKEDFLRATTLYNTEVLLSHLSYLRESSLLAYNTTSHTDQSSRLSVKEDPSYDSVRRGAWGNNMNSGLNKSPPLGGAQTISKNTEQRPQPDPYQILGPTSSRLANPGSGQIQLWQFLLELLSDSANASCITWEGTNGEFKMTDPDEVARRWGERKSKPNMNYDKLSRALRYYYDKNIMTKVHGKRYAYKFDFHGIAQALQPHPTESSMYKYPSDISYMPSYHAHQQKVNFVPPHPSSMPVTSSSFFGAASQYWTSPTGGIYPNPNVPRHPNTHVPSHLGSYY
Summed up: (§1)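 Pools were built from human transcription factors expressed in yeast as GST fusions, captured on glutathione beads and DNA-barcoded, along with a tag-only sample. Incubation with 200 nmole of a 16-mer random double-stranded DNA library lasted 30 min at room temperature in Tris/NaCl/DTT/glycerol buffer, and was followed by washing, 0.1% formaldehyde crosslinking, proximity ligation, PCR amplification and Illumina NextSeq500 sequencing. Binding signal is the quotient of each hexamer's read frequency for a factor and its frequency for the tag-only sample.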

A further test concerns the target T2, ELK1 (Homo sapiens, UniProt P19419 1-428).
T2 sequence: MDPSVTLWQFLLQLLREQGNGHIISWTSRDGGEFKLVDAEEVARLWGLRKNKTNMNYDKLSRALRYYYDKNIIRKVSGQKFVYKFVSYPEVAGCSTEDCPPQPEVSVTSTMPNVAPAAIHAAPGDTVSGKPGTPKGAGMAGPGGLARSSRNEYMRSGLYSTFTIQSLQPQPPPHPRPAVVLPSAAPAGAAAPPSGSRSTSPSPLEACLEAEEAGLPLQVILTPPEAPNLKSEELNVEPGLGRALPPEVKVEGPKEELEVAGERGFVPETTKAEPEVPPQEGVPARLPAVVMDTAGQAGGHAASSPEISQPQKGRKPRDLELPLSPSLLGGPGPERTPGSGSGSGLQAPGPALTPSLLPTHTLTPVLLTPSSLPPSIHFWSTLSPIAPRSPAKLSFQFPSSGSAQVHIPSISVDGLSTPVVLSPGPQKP
The method, boiled down:
as §1

In the next test the target is T3, GABPA (Homo sapiens, UniProt Q06546 1-454).
T3 sequence: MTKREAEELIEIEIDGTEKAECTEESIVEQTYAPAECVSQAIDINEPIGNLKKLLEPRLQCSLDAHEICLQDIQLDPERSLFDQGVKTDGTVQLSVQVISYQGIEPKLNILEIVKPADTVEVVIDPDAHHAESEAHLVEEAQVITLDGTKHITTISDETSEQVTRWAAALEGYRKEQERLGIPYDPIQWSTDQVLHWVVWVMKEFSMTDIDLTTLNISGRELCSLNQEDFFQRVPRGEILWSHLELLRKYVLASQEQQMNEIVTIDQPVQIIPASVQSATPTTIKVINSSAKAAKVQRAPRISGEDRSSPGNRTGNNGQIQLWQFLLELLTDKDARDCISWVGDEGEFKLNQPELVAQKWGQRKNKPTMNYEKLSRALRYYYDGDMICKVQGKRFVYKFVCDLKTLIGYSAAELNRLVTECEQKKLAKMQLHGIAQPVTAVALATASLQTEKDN
The method, boiled down: as §1

Another test has as its target T4, ERG (Homo sapiens, UniProt P11308 1-479).
T4 sequence: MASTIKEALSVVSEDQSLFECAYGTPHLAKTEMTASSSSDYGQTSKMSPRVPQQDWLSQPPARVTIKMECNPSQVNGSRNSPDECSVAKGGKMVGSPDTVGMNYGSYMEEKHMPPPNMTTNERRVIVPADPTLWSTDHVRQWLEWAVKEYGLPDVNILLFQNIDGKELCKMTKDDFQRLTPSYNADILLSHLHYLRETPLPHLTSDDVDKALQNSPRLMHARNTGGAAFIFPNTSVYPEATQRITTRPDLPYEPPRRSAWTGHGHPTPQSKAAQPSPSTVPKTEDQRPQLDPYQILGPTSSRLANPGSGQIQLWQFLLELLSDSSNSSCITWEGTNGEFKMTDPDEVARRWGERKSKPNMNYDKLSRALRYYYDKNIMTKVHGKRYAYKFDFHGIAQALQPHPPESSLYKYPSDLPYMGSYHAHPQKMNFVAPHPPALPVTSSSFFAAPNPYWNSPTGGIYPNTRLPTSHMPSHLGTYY
The method, boiled down: as §1

For the next test, the target named is ELF1 (Homo sapiens, UniProt P32519 1-619). Summed up: as §1
The target of another test is T5, EHF (Homo sapiens, UniProt Q9NZC4 1-300).
T5 sequence: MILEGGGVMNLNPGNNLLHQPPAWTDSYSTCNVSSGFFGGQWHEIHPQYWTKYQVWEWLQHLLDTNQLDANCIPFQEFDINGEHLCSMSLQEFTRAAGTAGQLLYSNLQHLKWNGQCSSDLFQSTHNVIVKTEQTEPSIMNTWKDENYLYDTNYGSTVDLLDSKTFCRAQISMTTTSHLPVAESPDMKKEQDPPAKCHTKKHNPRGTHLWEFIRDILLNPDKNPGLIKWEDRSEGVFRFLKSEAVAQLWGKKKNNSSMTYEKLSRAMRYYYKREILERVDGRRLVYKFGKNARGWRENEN
Summed up: as §1

For the next test, the target named is SPI1 (Homo sapiens, UniProt P17947 1-270). Summed up: as §1
The next test has as its target SPIB (Homo sapiens, UniProt Q01892 1-262). The method, boiled down: as §1
Another test has as its target T6, ELK3 (Homo sapiens, UniProt P41970 1-407).
T6 sequence: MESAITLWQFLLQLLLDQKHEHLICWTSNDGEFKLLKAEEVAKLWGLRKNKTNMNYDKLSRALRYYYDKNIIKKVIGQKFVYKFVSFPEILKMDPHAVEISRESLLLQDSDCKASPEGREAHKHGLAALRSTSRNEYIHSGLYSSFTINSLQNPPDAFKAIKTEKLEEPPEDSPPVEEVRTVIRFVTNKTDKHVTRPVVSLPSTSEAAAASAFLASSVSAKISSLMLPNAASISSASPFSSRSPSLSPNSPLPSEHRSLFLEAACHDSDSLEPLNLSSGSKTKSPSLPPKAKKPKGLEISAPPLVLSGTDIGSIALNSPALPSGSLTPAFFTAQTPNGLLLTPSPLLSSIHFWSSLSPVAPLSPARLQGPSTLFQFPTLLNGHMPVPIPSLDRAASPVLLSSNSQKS
Summed up: as §1

ELF1, sequence (P32519 whole entry): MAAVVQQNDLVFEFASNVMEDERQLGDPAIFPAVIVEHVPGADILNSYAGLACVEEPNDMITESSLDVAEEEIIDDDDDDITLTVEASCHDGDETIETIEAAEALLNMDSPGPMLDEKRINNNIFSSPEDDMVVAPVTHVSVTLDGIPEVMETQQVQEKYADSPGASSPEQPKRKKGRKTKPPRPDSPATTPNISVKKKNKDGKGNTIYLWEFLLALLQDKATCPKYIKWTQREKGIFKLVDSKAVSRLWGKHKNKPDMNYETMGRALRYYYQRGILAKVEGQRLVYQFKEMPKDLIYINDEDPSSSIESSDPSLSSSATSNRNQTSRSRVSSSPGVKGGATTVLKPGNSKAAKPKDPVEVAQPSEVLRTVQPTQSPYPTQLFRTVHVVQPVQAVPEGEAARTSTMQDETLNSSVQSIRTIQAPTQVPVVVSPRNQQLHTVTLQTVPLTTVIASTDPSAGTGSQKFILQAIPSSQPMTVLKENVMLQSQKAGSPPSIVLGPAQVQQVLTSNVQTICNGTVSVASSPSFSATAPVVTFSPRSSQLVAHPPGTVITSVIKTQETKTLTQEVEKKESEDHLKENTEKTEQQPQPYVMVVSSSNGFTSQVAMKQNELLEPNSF
SPIB, sequence (Q01892 whole entry): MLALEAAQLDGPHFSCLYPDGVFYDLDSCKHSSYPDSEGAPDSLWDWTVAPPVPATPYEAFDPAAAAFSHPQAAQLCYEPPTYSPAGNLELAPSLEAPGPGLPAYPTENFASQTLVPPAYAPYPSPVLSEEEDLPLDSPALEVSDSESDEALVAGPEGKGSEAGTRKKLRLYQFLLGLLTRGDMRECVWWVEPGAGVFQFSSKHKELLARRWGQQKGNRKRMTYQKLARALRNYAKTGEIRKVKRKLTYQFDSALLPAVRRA

As to AAGGAA, the binding signal with FLI1 is 1.19 fold enrichment (6-mer frequency, TF over GST control); in the test with ELK1 it was 1.27 fold enrichment (6-mer frequency, TF over GST control); with GABPA, 1.2 fold enrichment (6-mer frequency, TF over GST control); with ERG, 1.44 fold enrichment (6-mer frequency, TF over GST control); with ELF1 it was 1.25 fold enrichment (6-mer frequency, TF over GST control); with EHF, 1.48 fold enrichment (6-mer frequency, TF over GST control). Besides, the binding signal with SPI1 was 1.48 fold enrichment (6-mer frequency, TF over GST control); with SPIB it was 1.29 fold enrichment (6-mer frequency, TF over GST control); with ELK3, 1.21 fold enrichment (6-mer frequency, TF over GST control).
For CTCGCG, the binding signal with FLI1 is 1.47 fold enrichment (6-mer frequency, TF over GST control); in the test with ELK1, 1.35 fold enrichment (6-mer frequency, TF over GST control); with GABPA, 1.55 fold enrichment (6-mer frequency, TF over GST control); with ERG, 1.42 fold enrichment (6-mer frequency, TF over GST control); with ELF1 it was 1.41 fold enrichment (6-mer frequency, TF over GST control); with EHF, 1.32 fold enrichment (6-mer frequency, TF over GST control). The binding signal was 1.39 fold enrichment (6-mer frequency, TF over GST control) with SPI1; 1.45 fold enrichment (6-mer frequency, TF over GST control) in the test with SPIB; 1.34 fold enrichment (6-mer frequency, TF over GST control) in the test with ELK3.
CTGCAC: the binding signal with FLI1 was 1.2 fold enrichment (6-mer frequency, TF over GST control); with ELK1 it was 1.29 fold enrichment (6-mer frequency, TF over GST control); with GABPA, 1.12 fold enrichment (6-mer frequency, TF over GST control); with ERG, 1.13 fold enrichment (6-mer frequency, TF over GST control); with ELF1, 1.21 fold enrichment (6-mer frequency, TF over GST control); with EHF, 1.3 fold enrichment (6-mer frequency, TF over GST control). Besides, the binding signal with SPI1 is 1.19 fold enrichment (6-mer frequency, TF over GST control); with SPIB, 1.15 fold enrichment (6-mer frequency, TF over GST control); with ELK3, 1.12 fold enrichment (6-mer frequency, TF over GST control).
TCCGTC: the binding signal is 1.24 fold enrichment (6-mer frequency, TF over GST control) with FLI1; 1.43 fold enrichment (6-mer frequency, TF over GST control) with ELK1; 1.29 fold enrichment (6-mer frequency, TF over GST control) in the test with GABPA; 1.49 fold enrichment (6-mer frequency, TF over GST control) with ERG; 1.36 fold enrichment (6-mer frequency, TF over GST control) in the test with ELF1; 1.41 fold enrichment (6-mer frequency, TF over GST control) with EHF. The binding signal with SPI1 was 1.28 fold enrichment (6-mer frequency, TF over GST control); in the test with SPIB, 1.56 fold enrichment (6-mer frequency, TF over GST control); in the test with ELK3, 1.47 fold enrichment (6-mer frequency, TF over GST control).
As for ATGGTC, the binding signal with FLI1 was 1.66 fold enrichment (6-mer frequency, TF over GST control); in the test with ELK1, 1.45 fold enrichment (6-mer frequency, TF over GST control); in the test with GABPA, 1.65 fold enrichment (6-mer frequency, TF over GST control); with ERG, 1.69 fold enrichment (6-mer frequency, TF over GST control); in the test with ELF1, 1.55 fold enrichment (6-mer frequency, TF over GST control); with EHF, 1.47 fold enrichment (6-mer frequency, TF over GST control). The binding signal was 1.64 fold enrichment (6-mer frequency, TF over GST control) in the test with SPI1; 1.66 fold enrichment (6-mer frequency, TF over GST control) with SPIB; 1.52 fold enrichment (6-mer frequency, TF over GST control) with ELK3.
For the sequence AGTTAA, the binding signal in the test with FLI1 was 1.02 fold enrichment (6-mer frequency, TF over GST control); in the test with ELK1, 1.09 fold enrichment (6-mer frequency, TF over GST control); with GABPA, 1.05 fold enrichment (6-mer frequency, TF over GST control); with ERG, 1.12 fold enrichment (6-mer frequency, TF over GST control); with ELF1, 1.01 fold enrichment (6-mer frequency, TF over GST control); with EHF, 1.08 fold enrichment (6-mer frequency, TF over GST control). In addition, the binding signal in the test with SPI1 was 1.13 fold enrichment (6-mer frequency, TF over GST control); in the test with SPIB, 1.08 fold enrichment (6-mer frequency, TF over GST control); in the test with ELK3 it was 1.04 fold enrichment (6-mer frequency, TF over GST control).
As for ATTATC, the binding signal was 1.35 fold enrichment (6-mer frequency, TF over GST control) with FLI1; 1.35 fold enrichment (6-mer frequency, TF over GST control) with ELK1; 1.34 fold enrichment (6-mer frequency, TF over GST control) with GABPA; 1.32 fold enrichment (6-mer frequency, TF over GST control) with ERG; 1.29 fold enrichment (6-mer frequency, TF over GST control) with ELF1; 1.28 fold enrichment (6-mer frequency, TF over GST control) with EHF. In addition, the binding signal with SPI1 is 1.35 fold enrichment (6-mer frequency, TF over GST control); with SPIB, 1.27 fold enrichment (6-mer frequency, TF over GST control); with ELK3, 1.32 fold enrichment (6-mer frequency, TF over GST control).
As to CCTACC, the binding signal was 1.21 fold enrichment (6-mer frequency, TF over GST control) in the test with FLI1; 1.37 fold enrichment (6-mer frequency, TF over GST control) with ELK1; 1.39 fold enrichment (6-mer frequency, TF over GST control) in the test with GABPA; 1.29 fold enrichment (6-mer frequency, TF over GST control) in the test with ERG; 1.28 fold enrichment (6-mer frequency, TF over GST control) in the test with ELF1; 1.33 fold enrichment (6-mer frequency, TF over GST control) in the test with EHF. Further, the binding signal with SPI1 is 1.31 fold enrichment (6-mer frequency, TF over GST control); in the test with SPIB, 1.38 fold enrichment (6-mer frequency, TF over GST control); with ELK3 it was 1.27 fold enrichment (6-mer frequency, TF over GST control).

(Values after publication PMC7862700, “An all-to-all approach to the identification of sequence-specific readers for epigenetic DNA modifications on cytosine”.)
